Test results: PubChem BioAssay AID1159580 (chemical genetic matrix, 2015)
Several values for one entry are separate records, joined by “and”; a condition that tells them apart may be missing. Equal entries are not always repeated. Out of some 5,500 compounds screened, about 2,000 (36%) were called active. Roughly 18% stayed inconclusive and do not appear here. No stated cut-off is given here; in the data, active means normalized growth mostly below about 0.91 (no sharp cut-off); inconclusive means no clear call, values can overlap the other calls; inactive means mostly above about 0.92. The list shows a part of the results.

Assay: chemical genetic growth profiling, strain panel (AID 1159580);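 further: tested at 20 µM; growth read once vehicle control cultures reached saturation at 30 °C; 1 = growth at the plate median or of vehicle wells; lower values mean less growth of the strain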
Settings: S. cerevisiae deletion strains, growth OD

Measured: normalized growth

CC(=O)CCCCn1c(=O)c2c(ncn2C)n(C)c1=O
inactive: locus YAL013W, strain DEP1, active compounds read low 1.02 | locus YAL021C, strain ccr4, active compounds read low 1.01 | locus YAL026C, strain drs2, active compounds read low 1.01 | locus YAL030W, strain snc1, active compounds read low 1.01 | locus YAL040C, strain CLN3, active compounds read low 1 | locus YBL061C, strain skt5, active compounds read low 1.01 | locus YBR009C, strain hhf1, active compounds read low 1.02 | locus YBR021W, strain FUR4, active compounds read low 0.991 | locus YBR023C, strain chs3, active compounds read low 1.01 | locus YBR171W, strain sec66, active compounds read low 1.04 | locus YBR229C, strain ROT2, active compounds read low 1.02 | locus YBR231C, strain swc5, active compounds read low 1.03 | locus YBR279W, strain paf1, active compounds read low 1 | locus YCL011C, strain gbp2, active compounds read low 1.01 | locus YCL016C, strain dcc1, active compounds read low 1.01 | locus YCL029C, strain bik1, active compounds read low 1.01 | locus YCL061C, strain MRC1 (second series), active compounds read low 1.01 | locus YCL061C, strain MRC1, active compounds read low 1.01 | locus YCL069W, strain vba3, active compounds read low 1 | locus YCR088W, strain abp1, active compounds read low 1.01 | locus YDL005C, strain med2, active compounds read low 1.01 | locus YDL035C, strain GPR1, active compounds read low 1.01 | locus YDL040C, strain nat1, active compounds read low 1.01 | locus YDL074C, strain BRE1, active compounds read low 1.04 | locus YDL101C, strain DUN1, active compounds read low 1.02 | locus YDL185W, strain tfp1, active compounds read low 0.999 | locus YDL192W, strain arf1, active compounds read low 1 | locus YDR001C, strain nth1, active compounds read low 1.01 | locus YDR069C, strain doa4, active compounds read low 1.03 | locus YDR101C, strain arx1, active compounds read low 1.01 | locus YDR137W, strain rgp1, active compounds read low 1.03 | locus YDR150W, strain NUM1, active compounds read low 1.02 and 0.998 | locus YDR159W, strain sac3, active compounds read low 1.03 | locus YDR162C, strain NBP2, active compounds read low 1.01 | locus YDR195W, strain ref2 1.02 | locus YDR297W, strain sur2, active compounds read low 1.01 | locus YDR318W, strain mcm21, active compounds read low 0.993 | locus YDR334W, strain swr1, active compounds read low 1.02 | locus YDR335W, strain msn5, active compounds read low 1.01 | locus YDR363W, strain ESC2, active compounds read low 1 | locus YDR388W, active compounds read low 0.999 | locus YDR392W, strain spt3, active compounds read low 1.02 | locus YDR502C, strain sam2, active compounds read low 1.01 | locus YEL003W, strain gim4, active compounds read low 1.01 | locus YEL037C, strain rad23, active compounds read low 1.01 | locus YEL061C, strain CIN8 (second series), active compounds read low 1.01 | locus YEL061C, strain CIN8, active compounds read low 1.01 | locus YER002W, strain NOP16, active compounds read low 1.03 | locus YER015W, strain faa2, active compounds read low 1.02 | locus YER016W, strain bim1, active compounds read low 1.01 | locus YER110C, active compounds read low 0.992 | locus YER111C, strain swi4, active compounds read low 1.03 | locus YER155C, strain BEM2 (second series), active compounds read low 1.02 | locus YER155C, strain BEM2, active compounds read low 1.01 | locus YER167W, strain BCK2, active compounds read low 1 | locus YFR010W, strain ubp6, active compounds read low 1.01 | locus YGL078C, strain dbp3, active compounds read low 1.01 | locus YGL086W, strain mad1, active compounds read low 1.01 | locus YGL167C, strain pmr1, active compounds read low 1.02 | locus YGL173C, strain kem1, active compounds read low 1.02 | locus YGL227W, strain vid30, active compounds read low 1.01 | locus YGL240W, strain doc1, active compounds read low 1.03 | locus YGL248W, strain PDE1, active compounds read low 1.03 | locus YGL253W, strain hxk2, active compounds read low 1.02 | locus YGR078C, strain PAC10, active compounds read low 1.02 | locus YGR135W, strain pre9, active compounds read low 0.967 | locus YGR229C, strain SMI1, active compounds read low 1.02 | locus YGR252W, strain gcn5, active compounds read low 0.983 | locus YHR013C, strain ard1, active compounds read low 1.04 | locus YHR027C, strain rpn1, active compounds read low 1.02 | locus YHR030C, strain SLT2, active compounds read low 1.02 and 0.994 | locus YHR079C, strain IRE1 (second series), active compounds read low 1.01 | locus YHR079C, strain IRE1, active compounds read low 0.99 | locus YHR094C, strain hxt1, active compounds read low 0.995 | locus YHR129C, strain ARP1, active compounds read low 1.02 | locus YHR142W, strain chs7, active compounds read low 1.01 | locus YHR200W, strain rpn10, active compounds read low 1 | locus YIL066C, strain RNR3, active compounds read low 1.03 | locus YIL073C, strain SPO22, active compounds read low 0.971 | locus YIL125W, strain kgd1, active compounds read low 0.999 | locus YIR030C, strain dcg1, active compounds read low 1.01 | locus YJL092W, strain hpr5, active compounds read low 1.01 | locus YJL095W, strain BCK1 (second series), active compounds read low 1 | locus YJL095W, strain BCK1, active compounds read low 1.03 and 0.986 | locus YJL115W, strain asf1, active compounds read low 1.01 | locus YJL129C, strain trk1, active compounds read low 1.03 | locus YJL134W, strain LCB3, active compounds read low 1 | locus YJL154C, strain vps35, active compounds read low 1.01 | locus YJL164C, strain tpk1, active compounds read low 1.02 | locus YJL166W, strain qcr8, active compounds read low 1.01 | locus YJL168C, strain set2, active compounds read low 0.99 | locus YJL187C, strain SWE1 (second series), active compounds read low 1.03 | locus YJL187C, strain SWE1, active compounds read low 1.01 | locus YJR043C, strain POL32, active compounds read low 1.04
